PLCb3 inh: human PLC-beta3 inhibitors, primary screen, biochemical, fluorescence. 1-phosphatidylinositol 4,5-bisphosphate phosphodiesterase beta-3 (Homo sapiens), Q01970. Purified PLC-beta3, fluorogenic substrate. inhibition, % at 12.2 µM. 370,000 compounds, 0.18% hits; in the data active = inhibition above about 11%
HGIII-sPLA2 inh: human group III sPLA2 inhibitors, primary screen, biochemical, QFRET, BODIPY PC-A2 liposome substrate; 370,000 compounds, 0.56% hits; QFRET BODIPY PC-A2 liposome hydrolysis, fluorescence; inhibition, % at 12.2 µM; Group 3 secretory phospholipase A2 (Homo sapiens), Q9NZ20;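 active = inhibition above mean plus 3 SD of compounds lying within the high and low control bounds, cut at about 19% in these data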
PLCg1 inh: PLC-gamma1 enzyme inhibitors, primary screen, biochemical, fluorescence, purified enzyme; fluorogenic substrate; inhibition, % at 12.2 µM; 370,000 compounds, 0.84% hits; in the data active = inhibition above about 9.5%
ADAM17 inh: ADAM17 inhibitors, primary screen, biochemical, QFRET. Disintegrin and metalloproteinase domain-containing protein 17 (Homo sapiens), P78536. recombinant ADAM17, EDANS/DABCYL FRET peptide cleavage. inhibition, % at 6.95 µM. 370,000 compounds, 0.83% hits. AID 720648, 2013;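 active = inhibition above the mean of compounds lying between control limits plus 3 SD, set per campaign, cut at about 8.5% in these data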
Target sequence (P78536 215-824 limits assumed): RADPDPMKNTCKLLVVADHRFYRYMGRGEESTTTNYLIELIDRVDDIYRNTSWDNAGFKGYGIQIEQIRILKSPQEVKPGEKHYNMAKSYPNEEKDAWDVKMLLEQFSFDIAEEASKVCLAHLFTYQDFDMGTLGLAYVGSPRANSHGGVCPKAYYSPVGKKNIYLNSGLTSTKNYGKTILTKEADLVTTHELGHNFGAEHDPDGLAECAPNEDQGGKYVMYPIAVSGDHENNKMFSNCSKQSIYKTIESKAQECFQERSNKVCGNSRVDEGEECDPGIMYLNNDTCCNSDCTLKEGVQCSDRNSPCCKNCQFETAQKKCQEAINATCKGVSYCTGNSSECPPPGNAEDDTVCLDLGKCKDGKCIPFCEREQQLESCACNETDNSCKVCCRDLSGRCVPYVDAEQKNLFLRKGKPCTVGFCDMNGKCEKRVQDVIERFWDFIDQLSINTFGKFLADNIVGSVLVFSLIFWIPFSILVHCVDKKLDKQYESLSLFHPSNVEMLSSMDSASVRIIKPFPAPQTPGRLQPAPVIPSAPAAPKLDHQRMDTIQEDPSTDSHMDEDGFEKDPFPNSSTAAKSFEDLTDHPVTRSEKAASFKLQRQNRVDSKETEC
proKLK7 act: proKLK7 zymogen activators, primary screen, biochemical, fluorescence intensity. 370,000 compounds, 0.9% hits. AID 652039, 2013. Kallikrein-7 (Homo sapiens), P49862. purified proKLK7, EDANS-DABCYL substrate fluorescence; 100% is mature enzyme control, 0% vehicle. activation, % at 7 µM;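 active = activation above the mean of all tested compounds plus 3 SD, computed per campaign excluding outliers beyond control limits, cut at about 13% in these data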
ADAM10 inh: human ADAM10 inhibitors, primary screen, biochemical, QFRET, HTS. recombinant ADAM10, EDANS/DABCYL FRET peptide cleavage, 3 h. inhibition, % at 7 µM. 370,000 compounds, 0.62% hits. AID 720582, 2013;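 active = inhibition above a per-campaign cutoff equal to the mean of compounds falling between control-based bounds plus 3 SD, cut at about 20% in these data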
hGIII sPLA2 conf: human group III sPLA2 inhibitors, confirmation, biochemical, QFRET, triplicate. shares compounds with HGIII-sPLA2 inh. recombinant hGIII-sPLA2, BODIPY PC-A2 QFRET fluorescence. inhibition, % at 12.2 µM. 2,000 compounds, 34% hits. AID 743280, 2014;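 active = mean inhibition across triplicates above the hit cutoff set in the earlier primary screen, cut at about 19% in these data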
BODIPY interf: 535nm fluorescence optical interference, confirmation, artefact control for HGIII-sPLA2 inhibitor project, biochemical, QFRET. inhibition, % at 12.2 µM. BODIPY FL product fluorescence interference. 2,000 compounds, 8.5% hits. shares compounds with HGIII-sPLA2 inh;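 active = average inhibition above the solvent-only control mean plus 3 SD, cut at about 6% in these data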
Each line names hits and unclear results; the compound was inactive in the other large screens (follow-up assays come after a bar, where shown). Sampled rows, rich in hits. Any-hit rate of the full collection: about 3.4%.

CCCC(=O)NC(c1ccc(N(C)C)cc1)c1ccc2cccnc2c1O (centres undefined)	HGIII-sPLA2 inh 23.2 | hGIII sPLA2 conf 25.2 | BODIPY interf inactive
CC1CCCN(C(=S)Nc2ccc3nc4n(c(=O)c3c2)CCCCC4)C1 (centres undefined)	HGIII-sPLA2 inh 27 | hGIII sPLA2 conf inactive | BODIPY interf inactive
CCCCCCCNC(=O)COc1ccc2c(c1)C(=O)CC(C)(C)O2	none
Cc1cc(C)c2nc(NCc3ccccc3O)sc2c1	none
COc1ccccc1C1Nc2cccc3cccc(c23)N1	HGIII-sPLA2 inh 21.1 | hGIII sPLA2 conf 33.8 | BODIPY interf 11.5
CCc1cc(C(=O)Nc2nc(-c3ccccn3)cs2)sc1C	HGIII-sPLA2 inh 21.3 | hGIII sPLA2 conf 25.2 | BODIPY interf inactive
CCCn1nnc(NC(=O)c2ccc(OCC)c(Cl)c2)n1	HGIII-sPLA2 inh 24.4 | hGIII sPLA2 conf inactive | BODIPY interf inactive
CN(C(=O)c1ccc(C#N)cc1)c1nnc(-c2cnccn2)s1	none
CCOCC(=O)Nc1cc(S(=O)(=O)N2CCOCC2)ccc1N1CCCCC1	none
Cc1cc2nc(-c3ccc[nH]c3=O)n(Cc3ccccc3F)c2cc1C	HGIII-sPLA2 inh 19.3 | hGIII sPLA2 conf inactive | BODIPY interf inactive
CNc1nc(SCC(=O)Nc2ccccc2)nc(N2CCOCC2)n1	none
CN(C)c1cccc(-c2nccc(N3CCC(C(N)=O)CC3)n2)c1	none (no result: proKLK7 act)
CCC(C)NC(=S)N(Cc1cc2cc(C)ccc2n2nnnc12)CC(C)(C)NC(C)C (centres undefined)	HGIII-sPLA2 inh 21.2 | hGIII sPLA2 conf inactive | BODIPY interf inactive
Cc1ccc(C2Oc3ccccc3C3=C2C(c2cccs2)n2ncnc2N3)cc1 (centres undefined)	none
CCN(C)C(=O)Oc1cccc([C@H](C)N(C)C)c1	none
COc1cc(C(=O)Nc2cccc(-c3nc4cc(C)ccc4o3)c2)cc(OC)c1OC	HGIII-sPLA2 inh 19 | hGIII sPLA2 conf inactive | BODIPY interf inactive
O=C(NNC(=O)C1CCN(S(=O)(=O)c2ccc(Cl)cc2)CC1)c1ccccc1O	HGIII-sPLA2 inh 20.6 | hGIII sPLA2 conf inactive | BODIPY interf inactive
Cc1c(C(=O)NNC(=S)Nc2cccc(Cl)c2)nnn1-c1ccccc1	HGIII-sPLA2 inh 31 | hGIII sPLA2 conf 34 | BODIPY interf 9.3
COc1cccc2sc(NNC(=O)C3COc4ccccc4O3)nc12 (centres undefined)	HGIII-sPLA2 inh 22.5 | hGIII sPLA2 conf 23.9 | BODIPY interf inactive
O=C(N/N=C/c1c(O)ccc2ccccc12)c1ccc(Br)o1	HGIII-sPLA2 inh 19.4 | hGIII sPLA2 conf inactive | BODIPY interf inactive
CCc1nc2c(OC)cccn2c1N(C)C(=O)c1ccccc1F	none
Cc1cc(Cn2nc(-c3ccccc3)cc2C(=O)NCc2cccc(C(F)(F)F)c2)on1	none
CCN(CC)c1ccc(/C=C2\C(=N)N3N=C(CC(=O)N4CCOCC4)SC3=NC2=O)cc1	none
CC(C)(C)OC(=O)[C@H](Cc1ccccc1)NC(=O)c1nc[nH]c1C(=O)N1CCN(C(=O)OC(C)(C)C)CC1	none
CN(C)c1ccc(C2(c3ccc(N(C)C)cc3)OC(=O)c3cc(N)ccc32)cc1	none
CC(C)(CO)CNc1ccn2nccc2n1	HGIII-sPLA2 inh 22 | hGIII sPLA2 conf inactive | BODIPY interf inactive
Cc1cc(C(=O)NNC(=S)Nc2ccccc2)nn1C	HGIII-sPLA2 inh 29 | hGIII sPLA2 conf 23 | BODIPY interf inactive
CCC1=NN(C(=O)c2ccccc2[N+](=O)[O-])C(O)(c2ccccc2)C1 (centres undefined)	HGIII-sPLA2 inh 23 | hGIII sPLA2 conf inactive | BODIPY interf inactive
CCC(=O)Nc1cccc(C2=NOC3(C2)C[C@H](C(N)=O)N(C(=O)CC#N)C3)c1 (some centres undefined)	none

Assay outcomes: PubChem, The Scripps Research Institute Molecular Screening Center
